Source: PubChem BioAssay (Broad Institute)
miR-122 inh: activators of miR-122 sensor in Huh7 cells. Huh7 psiCHECK-miR122 Renilla luciferase sensor, 48 h. activation, % at 12.5 µM. 340,000 tested, 0.14% active. AID 623901;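 active = mean activation of 30% or more, with every replicate also reaching 30%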;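 also: 0% = median of neutral control wells and 100% = median of positive control wells; higher luciferase signal means stronger suppression of miR-122 activity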
* marks the source's active call; other numbers are inactive results. The sample as a whole holds a higher share of hits than the screen did.

SMILES	miR-122 inh
C[C@H](CO)N1C[C@H](C)[C@@H](CN(C)C(=O)Nc2ccccc2)Oc2cc(C#Cc3ccccc3)ccc2S1(=O)=O	-9
C[C@@H]1CN([C@H](C)CO)S(=O)(=O)c2ccc(-c3ccccc3)cc2O[C@H]1CN(C)S(=O)(=O)c1ccccc1F	-6
Cc1ccc(S(=O)(=O)Nc2cccc3cccnc23)c([N+](=O)[O-])c1	-100
CCCNC(=O)N(C)C[C@@H]1Oc2ncc(-c3ccc(C(=O)N(C)C)cc3)cc2C(=O)N([C@@H](C)CO)C[C@@H]1C	1
CN1/C(=C/C=C/c2n(C)c3cc([N+](=O)[O-])c([N+](=O)[O-])cc3[n+]2C)C(C)(C)c2ccccc21	38*
C[C@@H]1CN([C@@H](C)CO)S(=O)(=O)c2ccc(-c3ccc(C#N)cc3)cc2O[C@H]1CN(C)C(=O)C1CC1	-37
C[C@H]1CN([C@@H](C)CO)C(=O)c2cc(-c3cncnc3)cnc2O[C@@H]1CN(C)Cc1ccccc1	-4
COC(=O)C[C@H]1CC[C@H]2[C@H](COc3ccc(NC(=O)NC(C)C)cc3C(=O)N2C)O1	50*
C[C@@H]1CN([C@@H](C)CO)C(=O)c2cc(C#CC3(O)CCCC3)cnc2O[C@H]1CN(C)S(=O)(=O)c1ccc(F)cc1	-3
C/C=C/c1ccc2c(c1)O[C@@H](CN(C)C(=O)c1cccnc1)[C@@H](C)CN([C@@H](C)CO)S2(=O)=O	-3
C[C@@H]1CN([C@H](C)CO)S(=O)(=O)c2ccc(C#Cc3ccccc3)cc2O[C@@H]1CN(C)S(=O)(=O)c1ccccc1F	-35
C[C@H](CO)N1C[C@H](C)[C@@H](CN(C)Cc2ccccn2)Oc2ncc(C#Cc3ccc(F)cc3)cc2C1=O	3
COc1cccc(-c2cnc3c(c2)C(=O)N([C@@H](C)CO)C[C@@H](C)[C@H](CN(C)CC2CCOCC2)O3)c1	4
Cc1noc(C)c1NC(=O)N(C)C[C@H]1Oc2ncc(C#CC3CCCCC3)cc2C(=O)N([C@@H](C)CO)C[C@@H]1C	-6
COc1cccc(-c2ccc3c(c2)O[C@H](CN(C)C(=O)C2CCOCC2)[C@H](C)CN([C@@H](C)CO)S3(=O)=O)c1	39*
O=C(C1CCCCC1)N1[C@H](CO)[C@@H]2c3ccccc3N(S(=O)(=O)c3ccccc3)C[C@@H]21	-96
CN1C(=O)c2cc(NC(=O)c3cccc(F)c3)ccc2OC[C@H]2O[C@H](CC(=O)N3CCc4ccccc4C3)CC[C@H]21	37*
C[C@H]1CN([C@@H](C)CO)C(=O)c2cc(/C=C/c3ccccc3)cnc2O[C@H]1CN(C)C(=O)C1CCOCC1	-9
C[C@H]1CN([C@@H](C)CO)C(=O)c2cc(C#CCN(C)C)cnc2O[C@@H]1CN(C)C(=O)Cc1ccncc1	2
COCC(=O)N(C)C[C@H]1Oc2ncc(/C=C/c3ccccc3)cc2C(=O)N([C@@H](C)CO)C[C@H]1C	8
COc1ccc(OC)c(Nc2cc(C)nc3nc(C)nn23)c1	-107
C[C@H](CO)N1C[C@H](C)[C@@H](CN(C)Cc2ccncc2)Oc2ncc(-c3cncnc3)cc2C1=O	-16
C[C@@H]1CN([C@H](C)CO)C(=O)c2cccc(NC(=O)NC3CCCCC3)c2O[C@H]1CN(C)Cc1ccc(Cl)c(Cl)c1	-118
COCC#Cc1ccc2c(c1)O[C@H](CN(C)C(=O)C1CCCCC1)[C@@H](C)CN([C@@H](C)CO)S2(=O)=O	-19
CC(=O)N1[C@H](CN(C(=O)c2ccc(F)cc2)C(C)C)[C@H](c2ccccc2)[C@@H]1CO	67*
SMILES	miR-122 inh
CO[C@@H]1CN(C)C(=O)c2cc(NC(=O)Cc3ccccc3)ccc2OC[C@@H](C)N(C)C[C@@H]1C	2
C[C@@H]1CN([C@@H](C)CO)C(=O)c2cc(/C=C/c3ccccc3)cnc2O[C@H]1CN(C)S(=O)(=O)c1ccc(F)cc1	3
C[C@H](CO)N1C[C@H](C)[C@H](CN(C)C(=O)C2CC2)Oc2cc(C#Cc3cccnc3)ccc2S1(=O)=O	-2
Cc1ccc(-c2cnc3c(c2)C(=O)N([C@@H](C)CO)C[C@H](C)[C@@H](CN(C)C(=O)c2ccncc2)O3)cc1	0
C[C@@H]1CN([C@H](C)CO)S(=O)(=O)c2ccc(-c3ccccc3)cc2O[C@@H]1CN(C)Cc1cccnc1	-14
C[C@H](CO)N1C[C@H](C)[C@H](CN(C)C(=O)Cc2cccnc2)Oc2ncc(-c3ccncc3)cc2C1=O	8
CC(=O)Nc1ccc2c(c1)C(=O)N(C)[C@H]1CC[C@H](CC(=O)NC3CCCCC3)O[C@@H]1CO2	63*
COc1ccc(C#Cc2ccc3c(c2)O[C@H](CN(C)C)[C@@H](C)CN([C@@H](C)CO)S3(=O)=O)cc1	-11
C[C@H]1CN([C@@H](C)CO)C(=O)c2cc(NC(=O)NC3CCCCC3)ccc2O[C@@H]1CN(C)C(=O)Nc1ccccc1	-93
C[C@@H]1CN([C@@H](C)CO)C(=O)c2cc(C#Cc3ccccc3)cnc2O[C@H]1CN(C)Cc1ccccn1	7
C[C@@H]1CN([C@H](C)CO)C(=O)c2cc(-c3ccncc3)cnc2O[C@H]1CN(C)C(=O)Cc1ccccn1	8
COc1ccc(OC)c(-c2cc(C3CCN(c4cc(Cl)nc(N)n4)CC3)[nH]n2)c1	46*
C[C@H](CO)N1C[C@H](C)[C@@H](CN(C)Cc2ccncc2)Oc2ccc(NC(=O)Nc3cccc4ccccc34)cc2CC1=O	-98
C[C@H]1CN([C@@H](C)CO)C(=O)c2cccc(NC(=O)Nc3ccc(C(F)(F)F)cc3)c2O[C@@H]1CN(C)CC1CCCCC1	-92
COc1ccccc1-c1ccc2c(c1)O[C@H](CN(C)S(=O)(=O)c1ccccc1)[C@@H](C)CN([C@@H](C)CO)S2(=O)=O	-45
C[C@@H]1CN([C@@H](C)CO)C(=O)c2cccc(NS(=O)(=O)c3ccccc3)c2O[C@@H]1CN(C)Cc1ccc(C(=O)Nc2ccccc2N)cc1	-181
C[C@H](CO)N1C[C@H](C)[C@H](CN(C)C(=O)C2CCOCC2)Oc2cc(-c3ccc(C(=O)N(C)C)cc3)ccc2S1(=O)=O	4
CCCNC(=O)N(C)C[C@@H]1Oc2cc(C#Cc3cccc(F)c3)ccc2S(=O)(=O)N([C@H](C)CO)C[C@H]1C	-4
COc1ccc(C(=O)N2C[C@@H]3[C@H](c4ccccc42)[C@H](CO)N3Cc2ccccc2Cl)cc1	-194
CC(C)C(=O)Nc1ccc2c(c1)C(=O)N(C)[C@H]1CC[C@H](CC(=O)NCc3cccc(F)c3)O[C@@H]1CO2	-300
C[C@H]1CN([C@@H](C)CO)C(=O)c2cc(-c3cccc(C#N)c3)cnc2O[C@@H]1CN(C)C	-1
C/C=C/c1ccc2c(c1)O[C@@H](CN(C)C(=O)CC1CC1)[C@H](C)CN([C@H](C)CO)S2(=O)=O	4
C[C@@H]1CN([C@H](C)CO)C(=O)c2cc(/C=C/c3ccccc3)cnc2O[C@@H]1CN(C)C(=O)c1cccc(F)c1	3
CCCNC(=O)C[C@@H]1CC[C@@H]2[C@H](COc3ccc(NS(=O)(=O)c4ccccc4C)cc3C(=O)N2C)O1	67*
C[C@H]1CN([C@@H](C)CO)S(=O)(=O)c2ccc(-c3ccc(C(=O)N(C)C)cc3)cc2O[C@H]1CN(C)C(=O)C1CCOCC1	7
SMILES	miR-122 inh
C[C@@H]1CN([C@@H](C)CO)S(=O)(=O)c2ccc(C#CC3CC3)cc2O[C@@H]1CN(C)C(=O)c1cccc(F)c1	42*
C[C@H]1CN([C@@H](C)CO)C(=O)c2cc(/C=C/c3ccccc3)cnc2O[C@H]1CN(C)S(=O)(=O)c1ccc(F)cc1	17
OC(c1cc(C(F)(F)F)nc2c(Cl)cc(Cl)cc12)C1CCCCN1 (configuration not stated)	41*
C[C@@H]1CN([C@H](C)CO)C(=O)Cc2cc(NC(=O)Nc3cccc4ccccc34)ccc2O[C@@H]1CN(C)C(=O)NC1CCCCC1	-121
COc1ccccc1C#Cc1ccc2c(c1)O[C@H](CN(C)Cc1ccncc1)[C@@H](C)CN([C@H](C)CO)S2(=O)=O	2
C[C@@H]1CN([C@H](C)CO)S(=O)(=O)c2ccc(C3=CCCCC3)cc2O[C@@H]1CN(C)Cc1ccccc1	-92
CCN(CC)CCNc1nc(-c2ccccc2)nnc1C(F)(F)F	44*
